Only some compounds are listed: those with a hit (about 0.45% of all), similar ones and a draw of the others.
EPAC1 antagonist – blocks human EPAC1 exchange factor. EPAC1 GEF assay, Rap1b-BODIPY-GDP exchange fluorescence. Potency, µM (titrated, usually from 115 µM), for inactives: at the highest dose activity change, negative = inhibition, hits mostly inhibitors. hit rate 0.14% among 360,000;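 further: plate controls were vehicle for no effect and positive control for full effect; nearly all actives have a fitted effect of over 50% in size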
Target sequence (O95398 whole entry, looked up): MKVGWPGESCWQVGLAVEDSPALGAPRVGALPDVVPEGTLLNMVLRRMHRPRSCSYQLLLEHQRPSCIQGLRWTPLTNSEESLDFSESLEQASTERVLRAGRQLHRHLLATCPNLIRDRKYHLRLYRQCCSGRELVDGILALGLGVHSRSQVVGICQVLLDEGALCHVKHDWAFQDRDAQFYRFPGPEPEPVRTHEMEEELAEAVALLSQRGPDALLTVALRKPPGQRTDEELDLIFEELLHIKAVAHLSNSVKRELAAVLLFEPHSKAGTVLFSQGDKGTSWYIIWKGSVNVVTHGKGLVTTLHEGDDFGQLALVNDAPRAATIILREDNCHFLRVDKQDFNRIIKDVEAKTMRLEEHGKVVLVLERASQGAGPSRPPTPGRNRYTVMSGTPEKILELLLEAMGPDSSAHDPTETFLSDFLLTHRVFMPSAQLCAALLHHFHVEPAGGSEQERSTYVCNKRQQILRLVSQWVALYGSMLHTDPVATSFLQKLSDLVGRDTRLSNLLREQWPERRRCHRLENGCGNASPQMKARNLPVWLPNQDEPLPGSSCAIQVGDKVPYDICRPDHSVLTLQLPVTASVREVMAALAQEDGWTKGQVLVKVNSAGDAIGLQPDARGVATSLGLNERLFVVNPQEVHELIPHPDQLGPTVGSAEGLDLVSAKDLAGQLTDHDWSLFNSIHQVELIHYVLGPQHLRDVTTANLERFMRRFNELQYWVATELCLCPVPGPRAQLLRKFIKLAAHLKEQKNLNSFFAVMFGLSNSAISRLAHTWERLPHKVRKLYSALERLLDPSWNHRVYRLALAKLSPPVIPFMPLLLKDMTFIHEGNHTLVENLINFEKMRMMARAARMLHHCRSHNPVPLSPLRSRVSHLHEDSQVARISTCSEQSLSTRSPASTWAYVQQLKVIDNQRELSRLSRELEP
USP1-UAF1 inh – USP1/UAF1 (human) deubiquitinase inhibition | recombinant USP1/UAF1, Ub-Rhodamine cleavage fluorescence | Potency, µM (series often up to 57.1 µM), inactives show at the highest dose activity change, negative = inhibition, actives largely listed as inhibitors | hit rate 0.23% among 390,000 | AID 743255; further: on the % scale 0 is the no-effect control and ±100 the full control effect; nearly all actives have a fitted effect of over 60% in size
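High-throughput fluorogenic screen: 1nM USP1/UAF1 complex, Ub-Rho substrate 150nM final, 50mM HEPES pH 7.8 with 0.5mM EDTA, 0.1 mg/ml BSA, 1mM TCEP and 0.01% Tween-20.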
EPAC1 agonist – agonists of human EPAC1. O95398. EPAC1 agonist qHTS, biochemical assay; response scale: 100% = response to 6.5 mM cAMP. Potency, µM (titrated, usually from 154 µM), for the others: at the top dose activation, most hits filed as activators. hit rate 0.073% among 360,000; further: nearly all actives have a fitted effect of over 60% in size
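Nucleotide exchange assay: 100 nM EPAC1 with 250 nM Rap1B loaded with BODIPY-GDP and 50 uM GDP, room temperature. Fluorescence (480/540 nm) read every 5 min for 30 min; signal change normalized to 6.5 mM cAMP as full agonist.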
USP2a inh – blocks human ubiquitin-specific protease USP2a | hit rate 0.01% among 330,000 | O75604 | USP2 core, Ub-CHOP2 coupled fluorogenic reporter, 485/531 | Potency, µM (highest dose often 38.3 µM), for the others: top-dose activity change, negative = inhibition, most hits filed as inhibitors | AID 463254;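 further: plate controls were DMSO wells for no effect and full inhibition by NEM control for full effect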
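Cell-free coupled assay: 10nM USP2 core preincubated 30min RT with compound in Tris-HCl pH 8.0/CaCl2/CHAPS buffer, then 25nM Ub-CHOP2 and 25nM reporter substrate; fluorescence (Ex 485/Em 531) read after 60min RT, normalized to NEM inhibition, concentration-response curves fitted.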
EPAC2 agonist – activates human EPAC2 exchange factor; Q8WZA2; EPAC2 activation, biochemical qHTS; response scale: 100% = 6.5 mM cAMP response; Potency, µM (highest dose often 154 µM), for the others: at the top dose activation, most hits filed as activators; hit rate 0.079% among 360,000; AID 720711; further: nearly all actives have a fitted effect of over 50% in size
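qHTS, titration series. 100 nM EPAC2 / 250 nM Rap1B-BODIPY-GDP / 50 uM GDP; RT; ex 480/em 540 nm, 5-min reads to 30 min. Norm. to 6.5 mM cAMP = activation.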
EPAC2 antag – blocks human EPAC2 exchange factor. Potency, µM (titrated, usually from 114 µM), for the others: at the top dose activity, negative = inhibition, hits mostly inhibitors. hit rate 0.18% among 360,000. Q8WZA2. EPAC2 GEF exchange of Rap1B-BODIPY-GDP, fluorescence; further: on the % scale 0 is the no-effect control and ±100 the full control effect; nearly all actives have a fitted effect of over 45% in size
Active calls of the source: *; i = inactive; ? = inconclusive; / = no result given. The call rests on the fitted dose curve; in most records, active means well fitted curve in the direction sought with a large enough effect; inconclusive means small, poorly fitted or top-dose-only effect, or another doubt; inactive means no such curve, though single readings can be large; an effect the other way counts as inactive or inconclusive. Potency means the concentration at half of the fitted maximal effect.

SMILES	EPAC1 antagonist	USP1-UAF1 inh	EPAC1 agonist	USP2a inh	EPAC2 agonist	EPAC2 antag
O=C(O)c1ccccc1NS(=O)(=O)c1ccc(NNC(=S)Nc2ccc(OC(F)F)cc2)c([N+](=O)[O-])c1	?	?	-10%	-2%	-10%	?
O=C1NC(=O)C(=Cc2ccccc2[N+](=O)[O-])S1	50µM*	?	5%	/	11%	79µM*
CCCC(=O)NC(c1ccc(Cl)cc1Cl)c1ccc2cccnc2c1O (stereo not drawn)	-13%	-25%	3%	-2%	4%	-13%
Cc1ccccc1C(=O)NCc1ccc2c(c1)CCN2C(=O)c1ccc(F)cc1	/	-23%	/	/	/	/
Cc1cc(C)n(Cc2ccc(C(=O)O)cc2)n1	-8%	-6%	5%	3%	8%	-1%
Cc1cc(O)c(Sc2ncn[nH]2)cc1NS(=O)(=O)c1ccc(Cl)cc1	2%	-20%	9%	0%	-3%	-4%
CCOc1ccc(N(C)c2ccc(/C=C3/SC(=S)NC3=O)cc2)cc1	-29%	?	-7%	1%	2%	4%
Cc1ccc(C)n1Cc1ccc(C(=O)O)cc1	-25%	25µM*	20%	?	-1%	?
Cc1ccc2oc(C(=O)N3CCCCCC3)c(C)c2c1	6%	-13%	4%	-1%	9%	56µM*
O=c1c(N2CCOCC2)coc2ccccc12	-19%	-16%	-5%	10%	-5%	-2%
CC(C)(C)[C@H](NC(=O)c1ccc(N)c(Cl)c1)C(=O)N1CCC[C@H]1C(=O)N[C@H](C#N)CC(=O)O	-14%	/	-14%	/	6%	9%
COc1cc(/C=C2\SC(=Nc3ccc(Cl)c(C(=O)O)c3)NC2=O)c(Br)c(Br)c1O	?	18µM*	23%	23%	22%	?
Cc1c2cc(O)c(=O)cc-2oc2cc(O)c(O)cc12	82%	?	-276%	?	i	?
COc1ccc(Br)cc1CNC(=O)CN1C(=O)CSc2ccc(S(=O)(=O)N3CCOCC3)cc21	/	6%	/	/	/	/
COc1cc(Cl)c(NC2=CC(=O)C(=O)c3ccccc32)c(OC)c1	4%	28µM*	1%	0%	-5%	2%
COc1ccc(CN2CCN(c3nc4ccccc4s3)CC2)cc1	-30%	-9%	7%	1%	10%	-8%
O=C(CCN1CCN(c2ccccc2)CC1)N/N=C/c1ccc(O)c(O)c1O	79µM*	-23%	6%	2%	5%	1%
Cc1cccc(N(CC(=O)N(C)Cc2ccccc2)S(=O)(=O)c2ccccc2)c1C	/	-29%	/	/	/	/
COc1ccccc1NS(=O)(=O)c1cccc(-n2c(O)c(C=Nc3ccccc3C(=O)O)c3ccccc3c2=O)c1	56µM*	?	5%	1%	2%	?
COc1cc2c(cc1OC)C(c1ccccc1)N(C(=O)c1ccco1)CC2 (stereo not drawn)	-30%	-3%	-4%	0%	15%	10µM*
O=C1c2cc(Br)ccc2N(Cc2ccc(Br)cc2)S(=O)(=O)C1c1cc(Cl)c(Cl)cc1[N+](=O)[O-] (stereo not drawn)	56µM*	?	-10%	-17%	-11%	20µM*
CN1c2ccccc2C(C)(C)C12C=Cc1cc(O)ccc1O2 (stereo not drawn)	-12%	-25%	?	0%	16%	-20%
Cc1nc(-n2[nH]c3c(c2=O)CCCC3)[nH]c(=O)c1Cc1ccccc1	17%	28µM*	9%	8%	9%	0%
CCc1nn(CC(=O)Nc2ccc(NC(C)=O)cc2)c(=O)c2cc3sccc3n12	/	-7%	/	/	/	/
COc1ccc(C2CC(=O)N3CN(c4ccccc4F)CSC3=C2C#N)cc1OC (stereo not drawn)	-2%	-11%	12%	4.5µM*	7%	-18%
CN(CC(=O)Nc1ccc(Cl)c(C(F)(F)F)c1)C(=O)C1CC(=O)N(c2ccc3c(c2)OCCO3)C1 (stereo not drawn)	-15%	-25%	2%	/	7%	4%
O=C1C=C(Nc2ccc(F)cc2)c2ccccc2C1=O	5%	25µM*	-9%	1%	-7%	-6%
CC(C)c1ccc(S(=O)(=O)/N=C2\C=C(NS(=O)(=O)c3ccccc3)C(=O)c3ccccc32)cc1	-29%	?	18%	-29%	0%	?
O=C1C=C(Nc2cccnc2)c2ccccc2C1=O	?	14µM*	11%	/	9%	?
